Among the data in PubChem BioAssay (EPA / NIEHS) are outcome and AC50 values, retold here.

The source made the active and inactive calls. Rule for the calls: active = hit-call score of the fitted dose curve at least 0.9, where 1 is the maximum; inactive = score below 0.9.

A short description of the first test: ATG_RORE_CIS: Attagene CIS-FACTORIAL HepG2 Assay for human RAR-related Orphan Receptor Element (RORE) (AID 2282959). The settings on record: HepG2 Attagene cis-factorial RORE reporter, mRNA; actives raise or lower the signal. In short, it runs like this:
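Measured here: transcript induction of a cis-regulated reporter in HepG2 cells transiently transfected via FuGene 6. After 24 h, RNA was processed by RT-PCR and fluorescent capillary electrophoresis; DMSO defined baseline activity.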
As for `CC1=CC(=O)c2ccccc2C1=O`, the molecule was classed as inactive.
For `CC(C)(C)C1CCCCC1O` (centres undefined), the molecule was classed as inactive.
In the case of `CC(C)CCOCCC(C)C`, the molecule was classed as inactive.
`CCCCCCCCCCCCCC[n+]1ccccc1`: the call was inactive.
On the same count and under the same terms, the result for `CCCCCCCC(OC)OC` reads “inactive”; that for `O=CC(F)(F)C(F)(F)C(F)(F)C(F)F`, “inactive”; that for `CCCCCCCCCCCCCCC`, “inactive”.
For `O=C1OC(=O)C(F)(F)C1(F)F`, the call was inactive.
Still for that read-out and setting: the result for `COCN(COC)c1nc(N(COC)COC)nc(N(COC)COC)n1` reads “inactive”; that for `CC(=O)Nc1ccc(S(N)(=O)=O)cc1`, “inactive”.
The AC50 is the midpoint of the concentration-response curve, whichever way the signal moves. For `CCCCCCCCCCCC(=O)NCCCN(C)C`, the AC50 is 21.3 µM (active).
On to `C=CC(C)(CCC=C(C)C)OC(C)=O` (centres undefined), for which the molecule was classed as inactive.
As to `O=C(OC(=O)C(F)(F)C(F)(F)F)C(F)(F)C(F)(F)F`, the result was inactive.
For the molecule `C[N+](C)(CCCNS(=O)(=O)CCC(F)(F)C(F)(F)C(F)(F)C(F)(F)C(F)(F)C(F)(F)F)CC(=O)[O-]`, the result was inactive.
Still for that read-out and setting: the result for `CCOC(=O)CN[C@@H](C(=O)N1CC[C@H]1C(=O)NCc1ccc(/C(N)=N/O)cc1)C1CCCCC1` reads “inactive”; that for `CC(O)COc1ccccc1` (centres undefined), “inactive”.
Consider `CCC(C)c1ccccc1O` (centres undefined), for which the call was inactive.
In the case of `C/C=C/C(=O)C1=C(C)CCCC1(C)C`, the result was inactive.
For the molecule `O=C(NCc1ncc(C(F)(F)F)cc1Cl)c1c(Cl)cccc1Cl`, the call was inactive.
Consider `CCCCCC(C)OC(=O)COc1ccc(Cl)c2cccnc12` (centres undefined), for which the result was inactive.
On to `O=S(=O)(O)C(F)(F)C(F)(F)C(F)(F)C(F)(F)C(F)(F)C(F)(F)C(F)(F)C(F)(F)C(F)(F)C(F)(F)F`, for which the molecule was classed as inactive.
In the case of `c1cc2cccc3c4cccc5cccc(c(c1)c23)c54`, the call was inactive.
As to `CCCCC(CC)C(=O)OCCOCCOCCOCCOC(=O)C(CC)CCCC` (centres undefined), the call was inactive.
On the same count and under the same terms, next, `CCCCCCCCCCCCOC(=O)c1cc(O)c(O)c(O)c1`: “inactive”; `CCOC(C)=O`: “inactive”; `Cc1ccccc1OCC(=O)O`: “inactive”.
Regarding `NCc1cccc(CN)c1`, the molecule was called inactive.
Regarding `CC(C)(C)c1ccc(CCC=O)cc1`, the molecule was called inactive.
For `CC(=O)CC(C)C`, the molecule was classed as inactive.
Take `NNc1nc(-c2ccc([N+](=O)[O-])cc2)cs1`: the molecule was classed as inactive.
In the case of `OCC(F)(F)C(F)(F)C(F)(F)C(F)(F)C(F)(F)C(F)(F)C(F)(F)C(F)(F)C(F)(F)C(F)(F)C(F)(F)F`, the molecule was classed as inactive.
The same measure, in the same setting: the result for `COC(=O)C(F)(F)C(F)(F)C(F)(F)F` reads “inactive”; that for `CCOC=O`, “inactive”.
Take `CCCCCCCCCCCC[N+](C)(C)CCCCCCCCCCCC`: the AC50 was 26.1 µM (active).
For the molecule `CCCCCCCCCC=CCC1CC(=O)OC1=O` (centres undefined), the outcome was inactive.
Take `FC(F)(F)C(F)(F)C(F)(F)Br`: the molecule was classed as inactive.
As to `Oc1cccc2c(O)cccc12`, the molecule was classed as inactive.

A further test is described as follows: ATG_Sox_CIS: Attagene CIS-FACTORIAL HepG2 Assay for human SRY-box transcription factor (SOX) (AID 2282960). Particulars: HepG2 Attagene cis-factorial SOX reporter, mRNA; actives raise or lower the signal. In short, it runs like this:
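Using transiently transfected HepG2 cells, reporter transcription driven by cis elements was assessed 24 h after dosing. Signal was fluorescence of capillary-separated RT-PCR products, with DMSO defining baseline activity.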
`CC1=CC(=O)c2ccccc2C1=O`: the outcome was inactive.
Consider `CC(C)(C)C1CCCCC1O` (centres undefined), for which the result was inactive.
On to `CC(C)CCOCCC(C)C`, for which the outcome was inactive.
In the case of `CCCCCCCCCCCCCC[n+]1ccccc1`, the outcome was inactive.
`CCCCCCCC(OC)OC`: the call was inactive.
`O=CC(F)(F)C(F)(F)C(F)(F)C(F)F`: the call was inactive.
As for `CCCCCCCCCCCCCCC`, the outcome was inactive.
Turning to `O=C1OC(=O)C(F)(F)C1(F)F`, the result was inactive.
Turning to `COCN(COC)c1nc(N(COC)COC)nc(N(COC)COC)n1`, the outcome was inactive.
Regarding `CC(=O)Nc1ccc(S(N)(=O)=O)cc1`, the molecule was classed as inactive.
Still for that read-out and setting: next, `CCCCCCCCCCCC(=O)NCCCN(C)C`: “inactive”; `C=CC(C)(CCC=C(C)C)OC(C)=O` (centres undefined): “inactive”.
On to `O=C(OC(=O)C(F)(F)C(F)(F)F)C(F)(F)C(F)(F)F`, for which the outcome was inactive.
Same read-out and setting: next, `C[N+](C)(CCCNS(=O)(=O)CCC(F)(F)C(F)(F)C(F)(F)C(F)(F)C(F)(F)C(F)(F)F)CC(=O)[O-]`: “inactive”; `CCOC(=O)CN[C@@H](C(=O)N1CC[C@H]1C(=O)NCc1ccc(/C(N)=N/O)cc1)C1CCCCC1`: “inactive”; `CC(O)COc1ccccc1` (centres undefined): “inactive”.
For the molecule `CCC(C)c1ccccc1O` (centres undefined), the molecule was classed as inactive.
With `C/C=C/C(=O)C1=C(C)CCCC1(C)C`, the AC50 is 46.1 µM (active).
Consider `O=C(NCc1ncc(C(F)(F)F)cc1Cl)c1c(Cl)cccc1Cl`, for which the call was inactive.
Still for that read-out and setting: the result for `CCCCCC(C)OC(=O)COc1ccc(Cl)c2cccnc12` (centres undefined) reads “inactive”; that for `O=S(=O)(O)C(F)(F)C(F)(F)C(F)(F)C(F)(F)C(F)(F)C(F)(F)C(F)(F)C(F)(F)C(F)(F)C(F)(F)F`, “inactive”; that for `c1cc2cccc3c4cccc5cccc(c(c1)c23)c54`, “inactive”.
On to `CCCCC(CC)C(=O)OCCOCCOCCOCCOC(=O)C(CC)CCCC` (centres undefined), for which the call was inactive.
Turning to `CCCCCCCCCCCCOC(=O)c1cc(O)c(O)c(O)c1`, the outcome was inactive.
With `CCOC(C)=O`, the molecule was called inactive.
In the case of `Cc1ccccc1OCC(=O)O`, the molecule was called inactive.
As for `NCc1cccc(CN)c1`, the molecule was classed as inactive.
Take `CC(C)(C)c1ccc(CCC=O)cc1`: the molecule was classed as inactive.
As for `CC(=O)CC(C)C`, the molecule was called inactive.
As to `NNc1nc(-c2ccc([N+](=O)[O-])cc2)cs1`, the outcome was inactive.
Still for that read-out and setting: the result for `OCC(F)(F)C(F)(F)C(F)(F)C(F)(F)C(F)(F)C(F)(F)C(F)(F)C(F)(F)C(F)(F)C(F)(F)C(F)(F)F` reads “inactive”; that for `COC(=O)C(F)(F)C(F)(F)C(F)(F)F`, “inactive”; that for `CCOC=O`, “inactive”.
On to `CCCCCCCCCCCC[N+](C)(C)CCCCCCCCCCCC`, for which the molecule was called inactive.
As for `CCCCCCCCCC=CCC1CC(=O)OC1=O` (centres undefined), the molecule was called inactive.
On the same count and under the same terms, the result for `FC(F)(F)C(F)(F)C(F)(F)Br` reads “inactive”; that for `Oc1cccc2c(O)cccc12`, “inactive”.
